Results: PubChem BioAssay
Several values for one entry are separate records, joined by “and”; a condition that tells them apart may be missing. Equal entries are not always repeated. For some of these results: Potency and affinity values are given separately. Some compounds were tested as several samples or in several runs, with calls that do not always agree. Activity calls are given as the source filed them. Rule as the data show it, unless noted: active = parasite load remaining mostly below about 12% (no sharp cut-off); inactive = mostly above about 10%.

Assays:
[1] = polyglutamine-triggered caspase-3 activation inhibitors, cell-based (AID 1583); details: polyglutamine-induced caspase-3 activation, cell assay; stronger effect = higher value;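 tested at 10 µM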
[2] = suppressors of polyQ aggregation in yeast, 75Q-TubU reporter (AID 1593); details: Yeast 75Q polyglutamine aggregation reporter
[3] = rescue of polyQ-huntingtin neuronal dysfunction in worms, whole organism, C. elegans mechanosensory neurons, N-terminal huntingtin (AID 1599); details: touch response, stronger effect = higher value
[4] = inhibitors of mitochondrial cytochrome c release, biochemical, purified mitochondria (AID 1603); details: stronger effect = lower value;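 also: mouse liver mitochondria challenged with calcium chloride; signal normalized to the plate average as 100%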
[5] = inhibitors of polyQ protein aggregation (AID 1604); details: polyglutamine-induced protein aggregation inhibition assay; stronger effect = higher value; tested at 2.5 µM
[6] = enhancers of glutamate uptake in motor neurons, MN-1 cell line (AID 1612); details: MN-1 motor neuron cells, stronger effect = higher value;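 also: tested at 1 µM final; 0% = mean of DMSO vehicle wells on each plate; positive means more glutamate uptake than control and negative means less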
[7] = reducers of polyQ inclusions in PC12 cells, cell-based, NGF-treated PC12, GFPQ80 (AID 1614); details: PC12 NGF-treated GFP-polyQ80 inclusion reduction;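 also: lower means fewer inclusions and 0 means no inclusions at all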
[8] = suppressors of polyglutamine aggregation in yeast, 75Q-TubH (AID 1616); details: S. cerevisiae 75Q-TubH polyglutamine aggregation suppression; stronger effect = higher value
[9] = liver-stage malaria parasite growth inhibition, primary screen, cell-based, HepG2, luciferase luminescence, HepG2 viability (AID 624349);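 also: 100% = mean of DMSO negative control wells on the same plate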; details: P. berghei liver stage in HepG2, luciferase luminescence, concentration not given here; parasite load remaining: stronger effect = lower value; viability: measured here: HepG2 viability without parasites
[10] = differential killing of epithelial or mesenchymal cells, primary screen, imaging, PC-3E GFP, TEM4-18 mCherry, co-culture (AID 1345086;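 active = compounds killing one labelled cell type while sparing the other, by normalised counts and ratio limits, not self-fluorescent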;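 as to all read-outs here: cells exposed to compound for 72 h before imaging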;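 as to red/green cell ratio (normalised): normalised mesenchymal count divided by normalised epithelial count so high means epithelial killing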); details: imaging cell counts, at 1 µM; for red/green cell ratio (normalised): actives lie on both sides, counts scaled to control wells, 1 = unselective
[11] = sensitizers of A549 cells to miR-34 induction, primary screen, imaging, A549 dox-inducible miR-34, nuclei and caspase counts (AID 1347080;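 active = compounds whose cell count with miR-34 switched on is under 0.7 times the count with it off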); details: A549 miR-34 inducible, Hoechst nuclei count, 48 h
[12] = measured here: epithelial PC-3E GFP cell survival
[13] = measured here: mesenchymal TEM4-18 mCherry cell survival
[14] = stronger effect = lower value, cell number ratio, induced over uninduced
[15] = measured here: relative caspase fold change +Dox/-Dox
[16] = measured here: total cells with miR-34 induction, stronger effect = lower value
[17] = measured here: total cells without miR-34 induction

SMILES	inhibition [1] [%]	score [2]	rescue above control [3]	cytochrome c release ratio [4]	inhibition of aggregation [5] [%]	glutamate uptake change [6] [%]	inclusion score [7]	aggregation suppression score [8]	parasite load remaining [9]	viability [9]	red/green cell ratio (normalised) [10]	normalised cell number [10, 12]	normalised cell number [10, 13]	fold change [11, 14]	fold change [11, 15]	cell count [11, 16]	cell count [11, 17]
C[C@@H]1CC2C3C[C@H](F)C4=CC(=O)C=C[C@]4(C)[C@@]3(F)[C@@H](O)C[C@]2(C)[C@@]1(O)C(=O)CO (stereo not given in full)	14.1	1.53	11.3	1.19	57.7	16.9	2	0.927	21.3% (inactive)	92.2%	1.15 (inactive)	1.15	1.33	0.92 (inactive)	1.86	7830	8520
C[C@H]1CC2C([C@@H](O)C[C@@]3(C)C2CC[C@]3(O)C(=O)CO)[C@@]2(C)C=CC(=O)C=C12 (stereo not given in full)	13.3	1.06	-2	0.64	83.1	14.1	2	1.35	110% (inactive) and 67.7% (inactive)	78.4% and 89.4%	1.21 (inactive)	1.36	1.64	0.922 (inactive)	1.43	7440	8070
C=C1CC[C@H](O)C/C1=C/C=C1\CCC[C@]2(C)C([C@H](C)/C=C/[C@H](C)C(C)C)CC[C@@H]12 (stereo not given in full)	1.02	0.91	1.1	1.43	63.2	0.71	3	0.441	81.3% (inactive) and 44.7% (inactive)	73.5% and 101%	1.11 (inactive)	1.28	1.42	0.922 (inactive)	2.88	11200	12200
CC(=O)[C@@]1(O)CCC2C3C[C@H](C)C4=CC(=O)C=CC4(C)[C@@]3(F)[C@@H](O)C[C@@]21C (stereo not given in full)	8.98	1.5	24.4	0.92	-25.4	25.3	3	1.45	116% (inactive) and 26.7% (inactive)	75.2% and 95.6%	1.21 (inactive)	1.18	1.43	0.851 (inactive)	3.38	7310	8590
C[C@]12CCC(=O)C=C1CCC1C2[C@@H](O)C[C@@]2(C)C1CC[C@]2(O)C(=O)COC(=O)CCC(=O)O (stereo not given in full)	7.51	1.55	-3.62	1.58	37.2	-0.65	2	1.36	137% (inactive) and 66.7% (inactive)	78.6% and 93.3%	1.43 (inactive)	0.86	1.23	0.766 (inactive)	0.842	7240	9450
CC(=O)OCC(=O)[C@@]1(O)[C@H](OC(C)=O)CC2C3CCC4=CC(=O)C=C[C@]4(C)[C@@]3(F)[C@@H](O)C[C@@]21C (stereo not given in full)	-24	1.15	19.5	1.31	89.7	9.09	2.5	0.805	160% (inactive) and 64.8% (inactive)	67.1% and 85.5%	1.19 (inactive)	0.98	1.17	0.86 (inactive)	3.23	7630	8870
C[N+]1(C)C2CC[C@H]1CC(OC(=O)C(O)c1ccccc1)C2 (stereo not given in full)	5.29	1.53	12.1	0.9	65.1	-16.5	2	1.36	95.8% (inactive) and 69.2% (inactive)	75.7% and 100%	0.83 (inactive)	1.16	0.97	0.874 (inactive)	1.28	10300	11800
CN1C2CC[C@@H]1CC(OC(=O)[C@H](CO)c1ccccc1)C2 (stereo not given in full)	10	1.23	0.71	1.28	89.7	-13.3	2	1.46	85.7% (inactive) and 75.8% (inactive)	72.7% and 94.9%	0.96 (inactive)	1.11	1.07	0.837 (inactive)	0.536	10500	12600
CC(C)[N+]1(C)C2CC[C@@H]1CC(OC(=O)C(CO)c1ccccc1)C2 (stereo not given in full)	3.73	1.48	-2.72	0.9	73	-1.05	2	0.901	88% (inactive) and 61.6% (inactive)	79% and 98.1%	0.61 (inactive)	1.35	0.82	0.876 (inactive)	1.18	10700	12200
C#C[C@]1(O)CCC2C3CCC4=CC(=O)CC[C@@H]4C3CC[C@@]21CC (stereo not given in full)	13.1	1.25	7	0.87	11.1	-5.94	2	1.03	86.4% (inactive) and 40.3% (inactive)	65.9% and 90.1%	1.08 (inactive)	0.78	0.84	0.867 (inactive)	2.88	10400	12000
CO[C@H]1C[C@H](O[C@H]2[C@H](C)[C@@H](OC3O[C@H](C)C[C@H](N(C)C)[C@H]3O)[C@@H](C)C[C@]3(CO3)C(=O)[C@H](C)[C@@H](O)[C@@H](C)[C@@H](C)OC(=O)[C@@H]2C)O[C@@H](C)[C@@H]1O (stereo not given in full)	27	1.24	28.2	0.97	7.94	5.06	2	1.24	283% (inactive) and 48.5% (inactive)	76% and 96.5%	1.12 (inactive)	0.84	0.94	0.824 (inactive)	2.52	10700	13000
C=C[C@H]1CN2CC[C@H]1C[C@@H]2[C@H](O)c1ccnc2ccc(OC)cc12	-2.2	1.5	-7.29	0.97	9.09	13.1		1.58	68.2% (inactive) and 15.1% (active)	72.3% and 81.3%	1.16 (inactive)	1.05	1.21	0.948 (inactive)	2.86	10900	11500
CN1CCN(CCC=C2c3ccccc3Sc3ccc(S(=O)(=O)N(C)C)cc32)CC1	35.1	0.75	18.8	2.01	76	-21.1		0.481	192% (inactive) and 47.1% (inactive)	71.3% and 85.4%	1.07 (inactive)	0.83	0.89	0.878 (inactive)	3.25	9700	11100
C[C@]12CCC3c4ccc(O)cc4CCC3C1C[C@@H](O)[C@@H]2O (stereo not given in full)	-10.9	0.64	0.35	0.85	84.5	-5.15	2	0.718	84.5% (inactive) and 67.1% (inactive)	72.3% and 96.2%	0.95 (inactive)	1	0.95	0.868 (inactive)	1.18	11100	12800
CCC(=O)OCC(=O)C1(OC(=O)CC)C(C)CC2C3CCC4=CC(=O)C=CC4(C)C3(Cl)C(O)CC21C (stereo not given)	-26	0.15	-4.19	1.11	41.7	23.7	2	1.25	142% (inactive) and 79.4% (inactive)	78.6% and 97.5%	1.47 (inactive)	0.88	1.29	0.749 (inactive)	1.52	6530	8720
CO/N=C(/C(=O)NC1C(=O)N2C(C(=O)O)=C(COC(N)=O)CSC12)c1ccco1 (stereo not given)	8.13	1.48	-9.55	1.1	28.8	14.5	2	1.29	180% (inactive) and 36.7% (inactive)	72.5% and 86.1%	0.94 (inactive)	1.04	0.97	0.899 (inactive)	3.3	11600	12900
O=C(O)CCCCC1SCC2NC(=O)NC21 (stereo not given)	27.9	1.08	4.79	0.89	0	-4.28	2	1.3	40.6% (inactive) and 36.1% (inactive)	78% and 88.2%	1.21 (inactive)	1.02	1.23	0.892 (inactive)	3.76	12200	13700
COC(=O)C1[C@H]2C[C@H]3c4[nH]c5ccccc5c4CCN3C[C@@H]2CC[C@@H]1O (stereo not given in full)	-35.1	1.22	15.8	0.69	9.99	-7.18	2	1.41	81.2% (inactive) and 40.6% (inactive)	73.2% and 95.3%	1.01 (inactive)	1.03	1.04	0.924 (inactive)	3.3	12100	13100
C#C[C@]1(O)CCC2C3CCC4=Cc5oncc5C[C@]4(C)C3CC[C@@]21C (stereo not given in full)	10.9	1.04	5.61	1.19	69.1	-6.15		0.874	83.8% (inactive) and 19.9% (inactive)	69% and 89.7%	1.05 (inactive)	1.19	1.26	0.952 (inactive)	2.2	9590	10100
CC(=O)[C@H]1CCC2C3CCC4=CC(=O)CC[C@]4(C)C3CC[C@@]21C (stereo not given in full)	41.6	0.59	3.59	1.24	84.5	-1.48		0.333	49.3% (inactive) and 27.2% (inactive)	66.1% and 99.4%	0.96 (inactive)	1.15	1.11	0.856 (inactive)	1.4	9840	11500
C[C@H](CCC(=O)O)[C@H]1CCC2C3C(=O)CC4CC(=O)CC[C@]4(C)C3CC(=O)[C@@]21C (stereo not given in full)	12.1	1.59	-5.38	1.29	91.6	7.41	2	1.06	101% (inactive) and 58% (inactive)	69.6% and 86.9%	1.22 (inactive)	1.21	1.47	0.851 (inactive)	1.32	10500	12400
CC(=O)O[C@]1(C(C)=O)CCC2C3C[C@H](C)C4=CC(=O)CC[C@]4(C)C3CC[C@@]21C (stereo not given in full)	28.3	0.63	2.76	1.2	59.1	30.6	2.5	0.615	76.4% (inactive) and 20.6% (inactive)	71.8% and 85.5%	1.21 (inactive)	1.07	1.3	0.945 (inactive)	3.26	8680	9190
